From PubChem BioAssay AID1981 (Southern Research Specialized Biocontainment Screening …, 2009)
About 480 (22%) of roughly 2,200 compounds were called active. A selection follows. Measured potencies and affinities stand elsewhere. Values without a mark were called inactive. The rule behind the calls is not given here.

experiment: S. Typhimurium GFP fluorescence modified counterscreen for PhoP regulon inhibitor project dose response (AID 1981); details: 4 h; series mostly up to 150 µM; inhibition: at the top concentration;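 note: 0% = induced DMSO wells and 100% = uninduced wells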

Row | SMILES | inhibition
1 | Cc1ccc(C(=O)Oc2cccc(NC(=O)c3cccs3)c2)cc1S(=O)(=O)N1CCOCC1 | -13%
2 | NC(=O)c1ccccc1N=Cc1ccccn1 | -4.7%
3 | Cc1cc(C)cc(NC(=O)CSc2nc3c(c(=O)[nH]2)CN(Cc2ccc(F)cc2)CC3)c1 | -13.9%
4 | COC(=O)C1(O)CC(C(C)C)=NN1C(=O)c1ccc(Cl)cc1 (configuration not stated) | -1.95%
5 | Cc1cccc(CN(C)C)c1OC(=O)N(C)C | -0.78%
6 | Cc1ccc(/C=C2\SC(=S)N(Cc3ccccc3)C2=O)o1 | 2.23%
7 | COc1ccc(NC2=Nc3cccc4cccc2c34)cc1 | 4.87%
8 | Oc1cccc2ccc[n+](CC(O)Cn3c4ccccc4c4ccccc43)c12 (configuration not stated) | 1.86%
9 | O=C(CSc1ncnc2ccccc12)Nc1cc(S(=O)(=O)N2CCCCC2)ccc1Cl | -3.66%
10 | COc1ccc(NS(=O)(=O)c2cc(C)ccc2NC(=O)c2cc(C)oc2C)cc1 | -2.27%
11 | COc1ccc(C)cc1C(=O)CCC(=O)Nc1ccccc1N1CCOCC1 | 6.84%
12 | CCCOc1ccc(C(=O)N2CCCC2C(=O)O)cc1 (configuration not stated) | 16.7%
13 | CCCOc1ccc(C(=O)CCC(=O)OCC(=O)N2CC(=O)Nc3ccccc32)cc1 | 16.2%
14 | CCn1cc(C(=O)NCc2ccncc2)c(=O)c2cc(F)c(N3CCN(C(=O)c4ccco4)CC3)cc21 | -5.18%
15 | O=C(CN1CCC(NC(=O)c2cccc(F)c2)CC1)NCc1ccccc1F | -13.7%
16 | O=C(Nc1nc(-c2ccncc2)cs1)C1c2ccccc2Oc2ccccc21 | 34.1%
17 | O=C1c2[nH]nc(-c3ccccc3O)c2C(c2ccc(F)cc2)N1Cc1ccco1 (configuration not stated) | -28.4%
18 | CCCCNC(=O)OC1CCS(=O)(=O)C1 (configuration not stated) | 3.96%
19 | COC(=O)c1ccccc1NC(=O)NCc1ccc2c(c1)OCO2 | -10.6%

Row | SMILES | inhibition
20 | O=C(CN1CCCCCC1)Nc1cccc(Br)c1 | -1.83%
21 | C=CCSc1nnc(-c2ccc(Cl)cc2Cl)o1 | -8.96%
22 | CCCCCOc1ccc(NC(=O)C(=O)NCCC2=CCCCC2)cc1 | -0.5%
23 | Cc1ccc(OCC(=O)N2CCN(S(=O)(=O)c3ccccc3)CC2)c([N+](=O)[O-])n1 | -21.7%
24 | Cc1nc(CC(=O)c2ccc(O)cc2O)cs1 | -4.6%
25 | CCc1c(C)c2cc(Cl)c(O)c(CN3CCCCC3)c2oc1=O | 6.99%
26 | Cc1onc(-c2c(F)cccc2Cl)c1C(=O)Nc1cccc(Cn2cccn2)c1 | 5.52%
27 | NC(CSC12CC3CC(CC(C3)C1)C2)C(=O)O (configuration not stated) | -3.86%
28 | Cn1c(CN2CCCCC2)nc2cc(NS(=O)(=O)c3ccc(Cl)cc3)ccc21 | -5.37%
29 | COc1ccc2c(c1)[nH]c1c(N3CCN(Cc4ccc5c(c4)OCO5)CC3)ncnc12 | -3.88%
30 | O=C(NCCNc1ccc([N+](=O)[O-])cc1C(F)(F)F)c1ccc(F)cc1 | 16.8%
31 | COCCNS(=O)(=O)c1cccn1-c1ncc(C(F)(F)F)cc1Cl | 8.31%
32 | CCCCn1c(SCC(=O)Nc2nnc(CC)s2)nc2c1c(=O)n(C)c(=O)n2C | 4.13%
33 | CCn1nc(C(=O)NCc2ccco2)c(Cl)c1Cl | -22.6%
34 | CCOC(=O)CSc1n[nH]c(NC(=O)c2cccc(C)c2)n1 | -1.32%
35 | Cc1cccc(C(=O)NC(=S)Nc2ccc(N3CCOCC3)cc2)c1 | -7.74%
36 | Cc1cc(C)c2nc(NNC(=O)c3ccc(S(=O)(=O)N4CCc5ccccc5C4)cc3)sc2c1 | 16.8%
37 | O=C(O)CCCCCN1C(=O)c2ccc(C(=O)O)cc2C1=O | -6.65%
38 | O=C(/C=C/c1ccccc1Cl)c1ccccc(=O)c1O | 7.68%

Row | SMILES | inhibition
39 | Cc1ccc(NC(=O)c2ccccc2)s1 | 17%
40 | CC1=C(C(=O)Nc2cccnc2)C(c2ccccn2)n2nnnc2N1 (configuration not stated) | 11%
41 | Cc1cccnc1NC(=O)CCCN1C(=O)c2ccccc2C1=O | -17%
42 | CC(=O)c1cccc(NC(=O)Nc2cccs2)c1 | 8.26%
43 | CC1(C)CC(=O)C=C(Nc2ccccc2NC(=O)c2cnccn2)C1 | -16%
44 | COc1ccc(N2CCN(C(=O)Nc3ccc(S(=O)(=O)N(C)C)cc3)CC2)cc1 | -4.18%
45 | Cc1ccc(S(=O)(=O)N(CC(=O)N=Nc2c(O)[nH]c3ccccc23)c2ccc(C)c(C)c2)cc1 | -1.5%
46 | NC(N)=Nc1nc(C2COc3ccccc3O2)cs1 (configuration not stated) | 6.56%
47 | O=C(CSCc1nc2ccccc2[nH]1)Nc1ccc2ccccc2c1 | 9.39%
48 | COc1cc(CNCc2ccccn2)ccc1OCC(=O)NC(C)(C)C | -6.14%
49 | O=S(=O)(/N=C(/Nc1cccc2ccccc12)c1ccccc1)c1cccs1 | -14.9%
50 | FC(F)(F)COc1nc(OCC(F)(F)F)nc(N2CCN(c3ccccc3)CC2)n1 | -12.4%
51 | COc1cccc(C2CC(=O)Nc3cc(OC)c(OC)c(OC)c32)c1OC (configuration not stated) | -9.55%
52 | COCCn1c(-c2ccccc2F)n[nH]c1=S | -1.15%
53 | C1=C(CCNc2ncnc3c2[nH]c2ccccc23)CCCC1 | -1.64%
54 | COc1ccc(C(=O)NCCC2=CCCCC2)cc1OC | 13.9%
55 | O=C(NC1CCCCC1)n1c(=O)oc2ccc(Cl)cc21 | 19.4%
56 | COc1ccc(C2C(C(=O)c3cccs3)=C(O)C(=O)N2c2nnc(C)s2)cc1OC (configuration not stated) | -14.3%
57 | Nc1ccc2c(c1)C(=O)N(CC1CCCO1)C2=O (configuration not stated) | -4.44%
